# Vif-APOBEC3F blk: blocks the Vif interaction with APOBEC3F | Potency, µM (highest dose often 46.1 µM), without a hit: at the highest dose activity, negative = active | actives 0.2% (n = 390,000) | AID 602313 | HeLa A3F-eYFP + Vif (tagged APOBEC3F with the HIV-1 protein that degrades it), YFP fluorescence increase; also: potency is read from the fitted curve at half-maximal effect; % of control where 0% means no effect; nearly all actives have a fitted effect of over 65% in size
#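 HeLa cells stably expressing Vif plus C-terminally eYFP-tagged A3F were seeded, incubated overnight at 37 deg C, dosed with compound, incubated overnight again at 37 deg C. Yellow fluorescence (Ex 488/Em 500-530) reported blocked Vif-mediated A3F-eYFP degradation.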
# IL-1B inflam inh: blocks inflammasome-driven IL-1 beta release; THP-1 LPS/ATP IL-1B secretion, AlphaLISA, 16 h; hits give low values; activity change, % at 57.5 µM; actives 4.7% (n = 360,000); AID 743279; in the data active = activity change below about -50%; inconclusive = mostly about -30% to -49%; also: % is scaled to controls: 0 for no effect and ±100 for the full control effect
#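 THP-1 cells pretreated 1 hr with compounds (up to 57.5 uM final), then stimulated with LPS (250 ng/mL final) plus ATP (1.25 mM final); secreted IL-1B measured by AlphaLISA after 16 hr, decreased signal indicating inhibition.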
# Vif-A3G inh: blocks the Vif interaction with human APOBEC3G; HeLa A3G-eYFP + Vif (tagged APOBEC3G with the HIV-1 protein that degrades it), YFP fluorescence, overnight; Potency, µM (series often up to 46.1 µM), without a hit: at the highest dose activity, negative = active, most hits filed as inhibitors; actives 0.076% (n = 410,000); AID 602310; also: potency is read from the fitted curve at half-maximal effect; % is scaled to controls: 0 for no effect and ±100 for the full control effect; nearly all actives have a fitted effect of over 60% in size
# Target sequence (Q9HC16 whole entry, looked up): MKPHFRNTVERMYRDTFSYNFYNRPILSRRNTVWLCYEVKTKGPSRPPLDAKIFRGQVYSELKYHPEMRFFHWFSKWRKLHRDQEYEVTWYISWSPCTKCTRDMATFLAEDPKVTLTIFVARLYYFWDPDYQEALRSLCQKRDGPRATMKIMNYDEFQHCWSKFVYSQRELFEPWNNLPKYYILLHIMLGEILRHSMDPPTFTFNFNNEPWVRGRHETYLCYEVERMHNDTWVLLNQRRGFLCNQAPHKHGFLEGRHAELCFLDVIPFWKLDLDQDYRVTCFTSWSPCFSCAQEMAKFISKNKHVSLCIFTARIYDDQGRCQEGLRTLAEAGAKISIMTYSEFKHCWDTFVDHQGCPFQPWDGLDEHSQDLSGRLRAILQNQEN
#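 HeLa cells stably expressing Vif and C-terminally eYFP-tagged A3G, seeded overnight at 37 deg C, then exposed to compound by pintool overnight at 37 deg C. Rise in yellow fluorescence (Ex 488/Em 500-530, Acumen) marks blocked Vif-driven A3G degradation.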
# MCF10A rerep: inducers of DNA re-replication in MCF 10A breast cells; MCF 10A DNA re-replication, Hoechst nuclear intensity, 48 h; Potency, µM (highest dose often 46.1 µM), for the others: at the highest dose activity, positive = re-replication, hits mostly activators; actives 2.9% (n = 350,000); AID 624296; also: potency is read from the fitted curve at half-maximal effect; % of control where 0% means no effect; nearly all actives have a fitted effect of over 50% in size
# Giardia kill: kills Giardia lamblia | Giardia lamblia trophozoite viability | activity change, % at 7.66 µM, hits read low | actives 0.15% (n = 340,000) | AID 540267; in the data active = activity change below about -80%; inconclusive = between about -30% and that limit;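 also: parasites exposed to compound for two days anaerobically before the ATP read; % is scaled to controls: 0 for no effect and ±100 for the full control effect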
#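 Luminescence from cellular ATP indicates surviving trophozoites (100 cells/well) following 48 hrs anaerobic compound treatment at 37 deg C; signal develops 15-30 min at room temperature.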
# SW480 rereplic: DNA re-replication induction in SW480 cells. SW480 DNA re-replication, Hoechst DNA content imaging, 48 h. Potency, µM (titrated, usually from 46.1 µM), for the others: at the highest dose re-replication activation, actives largely listed as activators. actives 1.8% (n = 340,000). AID 624297; also: potency is read from the fitted curve at half-maximal effect; % of control where 0% means no effect; nearly all actives have a fitted effect of over 55% in size
#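 Treated cells incubate 48 hr (37 C, 5% CO2), are stained 40 min with Hoechst, and nuclear fluorescence is enumerated; a rise in nuclei with high DNA signal marks re-replication.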
# An asterisk follows results filed as active; ? = inconclusive; / = no result given; [ ] = dose if it differs, or a comment. In the library only some 6.9% were active in any assay of this set; here they are far more common. Unless noted, calls follow the shape of the dose curve; as a rule, active = well fitted curve in the direction sought with a large enough effect; inconclusive = small, poorly fitted or top-dose-only effect, or another doubt; inactive = no such curve, though single readings can be large; an effect the other way counts as inactive or inconclusive.
SMILES,Vif-APOBEC3F blk,IL-1B inflam inh,Vif-A3G inh,MCF10A rerep,Giardia kill,SW480 rereplic
CN(C)c1ccc(C2CC(c3cccc(NS(C)(=O)=O)c3)=NN2C(=O)c2ccccc2)cc1 (stereo not given),-0.7%,-58.4*,-1.0%,-0.9%,13.0,6.8%
O=C1N(Cc2ccc(F)cc2)CCN1c1ccc(F)cc1,3.3%,-9.4,1.6%,-2.0%,1.5,0.9%
CCCOc1ccc(C(=O)C(CN2CCCC2)c2ccccc2)cc1 (stereo not given),-3.6%,-102.6*,-12.8%,8.2µM*,-11.5,?
Cc1ccc(S(=O)(=O)N(C)C[C@H]2Oc3ccc(NC(=O)C4CCCCC4)cc3C(=O)N([C@H](C)CO)C[C@H]2C)cc1,3.3%,-68.6*,-13.4%,4.3%,-11.5,-2.2%[9.22 µM]
COc1cccc(C(=O)N/N=c2\sc3ccccc3n2C)c1,-4.4%,0.0,2.9%,3.0%,12.6,/
CCOc1ccc(/C=C2\CCC(C3CCCC3)C2=O)cc1 (stereo not given),1.2%,-4.3,1.6%,3.7%,7.8,-1.3%
COc1ccc(C2c3ccc4ccccc4c3Oc3ncn(CCN(C)C)c(=N)c32)cc1 (stereo not given),-6.9%,-97.8*,-16.4%,20.6µM*,9.4,?
COc1ccc(-c2cc(C(F)(F)F)nc(S(=O)(=O)CCC(=O)N3CCOCC3)n2)cc1,-4.2%,-117.8*,0.7%,8.2µM*,3.5,?
O=C(CCCC(=O)c1ccccc1)Nc1ccc(F)cc1,-31.2%,-25.6,0.4%,-8.6%,-6.3,-0.6%
O=C(O)c1c2c(nc3ccccc13)CCCC2,/,/,-1.8%,/,/,/
O=C(/C=C/c1cc2ccccc2o1)c1ccccc1O,5.9%,-102.0*,-11.2%,?,-15.3,4.8%
CC(=O)Nc1ccc(SC[C@H](Cc2ccccc2)N2CC[C@@H](N)CCC2=O)cc1,/,/,-0.5%,/,/,/
COc1ccc(N(C(=O)c2snc(C(N)=O)c2N)C(C(=O)NC2CCCC2)c2ccc3ncccc3c2)cc1 (stereo not given),?,-20.3,-22.7%,?,1.4,?
CCOC(=O)c1c(NC(=O)c2ccccc2Br)sc2c1CCc1ccccc1-2,4.0%,6.0,1.0%,?,37.7,16.4µM*
[2H]c1c([2H])c([2H])c(C(=O)c2sc(N3CCCCCC3)nc2-c2ccccc2)c([2H])c1[2H],-6.1%,-14.0,-1.1%,9.2µM*,-8.9,0.6%
CN(C)c1ccc(C(C(=O)NC2CCCCC2)N(Cc2ccco2)C(=O)c2snc(C(N)=O)c2N)cc1 (stereo not given),-2.4%,-71.8*,-5.6%,9.4%,13.1,10.9%
CCOc1ccc(C(=O)NC2C(=O)N3C(C(=O)O)=C(COC(C)=O)CSC23)cc1OCC (stereo not given),-28.3%,6.6,0.2%,16.4µM*,-9.7,-8.7%
Cc1ccsc1/C=N/NC(=O)c1nnn(-c2nonc2N)c1-c1ccccc1,-3.2%,-91.9*,0.2%,?,15.9,1.6%
CCOC(=O)c1cc2c(=O)n3ccccc3nc2n(Cc2ccco2)c1=NC(=O)c1cccc(OC)c1,1.0%,-55.2*,-5.9%,?,-0.9,?
COc1cc(C(=O)Nc2ccccc2OCc2cc(=O)n3cc(C)sc3n2)cc(OC)c1OC,-3.1%,/,-8.7%,/,/,/
COC(C(=O)Nc1ccc(S(=O)(=O)Nc2ccc(F)cc2)cc1)c1ccccc1 (stereo not given),-7.8%,-100.7*,-5.6%,3.0%,22.7,?
Cc1cc(C(=O)NCCc2ccc(Cl)cc2)c2c(C)nn(-c3cccc(F)c3)c2n1,4.1%,/,-5.1%,/,/,/
Cc1cccc(N2CCN(C(=O)Cc3cn(C)c4ccccc34)CC2)c1C,-11.8%,-22.5,-21.9%,18.4µM*,13.3,?
CC(C)(C)N1CC(C(=O)Nc2cccc(Cl)c2Cl)CC1=O (stereo not given),-5.7%,-69.4*,-1.3%,-4.2%,23.0,-26.1%
O=C(NCc1cccs1)C1CC(c2ccc(Cl)c(Cl)c2)=NO1 (stereo not given),-13.8%,38.5,?,2.31µM*,-0.5,-3.6%
Cc1ccc(N2CC(NC(=O)c3ccccc3C(F)(F)F)CC2=O)cc1C (stereo not given),6.9%,/,5.9%,/,/,/
CCN(CC)C(=O)[C@H]1C[C@H](CC(=O)NCc2cccc(C(F)(F)F)c2)C(=O)N2CCc3c([nH]c4ccc(Cl)cc34)[C@]12C,-1.4%,-53.6*,-19.9%,?,-26.9,?
CCOC(=O)c1ccc(NC(=O)c2cnn(-c3ccc(C)cc3C)c2C2CCN(C(=O)OC(C)(C)C)CC2)cc1,3.2%,/,-2.2%,/,/,/

# Screening results (PubChem BioAssay)
